Bioassay records: PubChem, National Center for Advancing Translational Sciences (NCATS)
NPC1 prom act: qHTS Assay for NPC1 Promoter Activators. Huh7 NPC1 promoter luciferase reporter, 24 h. Potency, µM (titrated, usually from 9.22 µM), for the others: at the highest dose activation, actives largely listed as activators. actives 2.4% (n = 320,000). AID 485313, 2010; also: % of control where 0% means no effect; nearly all actives have a fitted effect of over 60% in size
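Stable NPC1-promoter luciferase Huh7 line; cpd (DMSO) 24 h, 37 °C, 5% CO2; Amplite luciferase reagent 10 min RT; luminescence readout. qHTS format.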
Rab9 prom act: qHTS Assay for Rab9 Promoter Activators | AID 485297, 2010 | actives 2.8% (n = 320,000) | Huh7 Rab9 promoter-luciferase reporter, luminescence, 24 h | Potency, µM (highest dose often 9.22 µM), for inactives: at the highest dose activation, negative = inhibition, most hits filed as activators; also: % of control where 0% means no effect; nearly all actives have a fitted effect of over 60% in size
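Huh7 cells stably carrying a Rab9 promoter-luciferase reporter, 1500 cells per well in OP-MEM I with 10% FBS, treated with compound 24 hours at 37C. Luciferase activity read by luminescence after 10 minutes with Amplite reagent.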
SMN2 splice enh: qHTS Assay for Enhancers of SMN2 Splice Variant Expression. HEK293 SMN2-luciferase splicing reporter, luminescence, 30-36 h. Potency, µM (doses to about 46.1 µM), for inactives: top-dose activity change, positive = activation, hits mostly activators. actives 2.8% (n = 210,000); also: % of control where 0% means no effect; nearly all actives have a fitted effect of over 55% in size
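qHTS luciferase splicing reporter: luminescence rises when SMN2 exon 7 is included in transfected HEK293 cells. Compound exposure lasted 30-36 h at 37C, with 4.5 mM final sodium butyrate as control, followed by a ONE-Glo read.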
ELG1 genotoxic: qHTS screen for small molecules that induce genotoxicity in human embryonic kidney (HEK293T) cells expressing luciferase-tagged ELG1; Potency, µM (doses to about 46 µM), for inactives: at the highest dose activity change, positive = activation, most hits filed as activators; actives 1.3% (n = 330,000); HEK293T ELG1-luciferase reporter, luminescence, 16 h; also: % of control where 0% means no effect; nearly all actives have a fitted effect of over 60% in size
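ELG1-luciferase HEK293T cells, 2,000/well; compound pinned in; 16 hr, 37 °C, 5% CO2; ONE-Glo, 30 min RT; luminescence on CCD imager.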
FLuc counter: qHTS profiling assay for firefly luciferase inhibitor/activator using purifed enzyme and Km concentrations of substrates (counterscreen for miR-21 project); purified FLuc, Km substrates, luminescence inhibition; AID 588342, 2011; actives 6.9% (n = 360,000); Luciferin 4-monooxygenase (Photinus pyralis), P08659; Potency, µM (doses to about 57.5 µM), inactives show top-dose activity change, negative = inhibition, hits mostly inhibitors;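 also: plate controls were vehicle for no effect and reference inhibitor for full effect; nearly all actives have a fitted effect of over 55% in size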
Target sequence (P08659 whole entry, looked up): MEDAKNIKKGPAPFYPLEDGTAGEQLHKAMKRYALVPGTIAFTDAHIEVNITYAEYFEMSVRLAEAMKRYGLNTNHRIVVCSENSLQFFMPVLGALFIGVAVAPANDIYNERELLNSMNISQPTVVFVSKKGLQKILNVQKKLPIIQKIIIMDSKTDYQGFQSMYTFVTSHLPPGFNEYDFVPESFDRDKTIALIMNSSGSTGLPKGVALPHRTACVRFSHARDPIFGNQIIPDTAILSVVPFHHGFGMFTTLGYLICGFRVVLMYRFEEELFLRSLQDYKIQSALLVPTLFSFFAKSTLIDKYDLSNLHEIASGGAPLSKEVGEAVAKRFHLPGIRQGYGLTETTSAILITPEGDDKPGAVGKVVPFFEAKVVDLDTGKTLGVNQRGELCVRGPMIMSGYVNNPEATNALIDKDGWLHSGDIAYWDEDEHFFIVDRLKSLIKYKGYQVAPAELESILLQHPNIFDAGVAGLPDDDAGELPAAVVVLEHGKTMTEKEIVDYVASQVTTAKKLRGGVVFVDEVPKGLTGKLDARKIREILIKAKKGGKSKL
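Purified P. pyralis luciferase, 10 nM final, with Km-level 10 uM D-luciferin and 10 uM ATP in 50 mM Tris acetate pH 7.5, 10 mM Mg acetate, 0.01% Tween-20, 0.05% BSA; 6-point qHTS titration about 60 µM downward; luminescence read.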
* hit, by the source's call; ? = inconclusive; nt = no result shown. Compounds with a hit are over-represented: about 7.4% of the library has one in this group of screens. Calls follow the shape of the dose curve; as a rule, active = well fitted curve in the direction sought with a large enough effect; inconclusive = small, poorly fitted or top-dose-only effect, or another doubt; inactive = no such curve, though single readings can be large; an effect the other way counts as inactive or inconclusive. Potency is read from the fitted curve at half-maximal effect.

SMILES	NPC1 prom act	Rab9 prom act	SMN2 splice enh	ELG1 genotoxic	FLuc counter
O=C(Cc1ccccc1F)Nc1ccc(SC(F)F)cc1	4µM*	1.6µM*	13µM*	?	5.4µM*
N#Cc1cnc2sc3ccccc3n2c1=N	24%	?	17%	14µM*	24µM*
OCC[C@H]1C[C@H](O)[C@@H](O)[C@]2(Cc3ccccc3CCO2)O1	1%	1%	nt	3%	-2%
O=C(NCCCCNCCCNC(=O)c1ccccc1)c1ccccc1	nt	nt	nt	4%	nt
O=C(CSc1ncn[nH]1)N/N=C/c1ccc(C(F)(F)F)cc1	-3%	-5%	nt	6%	?
COc1ccc2nc(NC(=O)c3cccnc3SC)sc2c1	?	?	?	?	5.4µM*
C/C(N)=C(/C#N)C(=O)CSc1nnc(-c2ccc(OC(F)F)cc2)o1	1.4µM*	1.3µM*	11µM*	5.8µM*	2.7µM*
Cc1cccc(C)c1NC(=O)c1cn(-c2ccccc2)nc1-c1ccccc1	-9%	-3%	-12%	0%	?
N=C1SCC(=O)N1c1nc(-c2ccccc2)cs1	2.2µM*	2µM*	11µM*	?	5.4µM*
CC(C)n1c(CN(C)c2ccccc2)nc2ccccc21	-5%	-2%	nt	-7%	-10%
O=C(NC1CCCCC1)c1ccc(-c2cccc([N+](=O)[O-])c2)o1	0.32µM*	0.4µM*	nt	2.1µM*	2.7µM*
COc1ccc(-c2nc3ncccn3c2Br)cc1	?	2.5µM*	nt	?	15µM*
CC(=O)c1ccc(S(=O)(=O)Nc2cccc(-c3ccc(N4CCCCCC4)nn3)c2)cc1	nt	nt	nt	nt	4.8µM*
CC[C@@H](C)[C@H](NS(=O)(=O)c1cccc2ccccc12)C(=O)N[C@H](C=O)Cc1c[nH]c2ccccc12	nt	nt	13%	nt	nt
CC(C)(C)c1ccc(OCc2ccc(C(=O)Nc3cccnc3)o2)cc1	0.45µM*	0.35µM*	nt	?	15µM*
O=C(NC1=NCCS1)C1COc2ccccc2O1 (configuration not stated)	0.025µM*	?	nt	?	0.24µM*
CC1CCC2(CC1)NC(=O)N(CC(=O)Nc1ccc3c(c1)OCCCO3)C2=O (configuration not stated)	0%	-6%	nt	-2%	1%
N/C(=N\OC(=O)/C=C/c1ccccc1)c1ccccn1	?	2.5µM*	13µM*	4.1µM*	0.67µM*
Cc1cccc(-c2nc(SCCCOc3cc(C)c(Cl)c(C)c3)n3[nH]c(=O)cc3n2)c1	nt	nt	nt	nt	-4%
CCCCOc1ccc(C(=O)Nc2ccc3c(c2)OCO3)cc1	22%	?	?	?	?
NC(=O)c1sc2nc3c(cc2c1N)CCC3	?	?	?	-8%	?
Cc1oncc1C(=O)Nc1ccc2ccccc2c1	?	?	nt	?	19µM*
Cc1ccc(NC(=O)Nc2cccc(Cl)c2)c(C(=O)O)c1	18%	-5%	-7%	8%	12µM*
COC(=O)c1c(NC(=O)c2cnccn2)sc2c1CCC2	1%	2%	?	4%	4%
Clc1ccsc1-c1ccnc(-n2cccc2)n1	12%	-2%	7%	12%	17µM*
SMILES	NPC1 prom act	Rab9 prom act	SMN2 splice enh	ELG1 genotoxic	FLuc counter
Cc1cccc(Nc2nnc(SCC(=O)Nc3ccccc3[N+](=O)[O-])s2)c1	3%	12%	3%	-5%	7.6µM*
CN1C=C/C(=C\c2cc[n+](C)c3ccccc23)c2ccccc21	-39%	-32%	-82%	12%	17µM*
COC(=O)Cn1c(=NC(=O)c2cc(OC)cc(OC)c2)sc2cc(OC)ccc21	-3%	2%	2%	-5%	11%
O=[N+]([O-])c1ccc(N/N=C/c2cccnc2)cc1	6%	-13%	nt	-7%	?
Cc1ccc(C)c(OCc2cc(C(=O)N3CCOCC3)no2)c1	23%	?	nt	?	21µM*
COc1ccc(C(=O)N2CCc3ccccc32)cc1	27%	?	11µM*	?	?
NC(=O)c1sc2nc(-c3cccnc3)ccc2c1N	-2%	0%	nt	11%	?
CC(=O)c1c(C)[nH]c(C(=O)OCC(=O)N2CC(C)OC(C)C2)c1C (configuration not stated)	0%	-3%	nt	5%	-1%
O=C(c1ccccc1)c1ccc(-c2ccc(O)cc2)cc1	-2%	3.2µM*	nt	?	17µM*
COc1ccc2cc(-c3csc(-c4cccnc4)n3)ccc2c1	3.2µM*	?	13µM*	13µM*	2.1µM*
COc1ccc(-c2cc(C(=O)N3CCC3)c3ccccc3n2)cc1OC	1%	-2%	nt	3%	3%
Cc1cccc(N2CCN(C(=O)CN3C(=O)COc4ccc(S(=O)(=O)N5CCC(C)CC5)cc43)CC2)c1C	nt	nt	6%	nt	-13%
Cc1ccc2c(c1)N(C(=O)CCC(=O)NCc1cccs1)CCO2	nt	nt	nt	nt	-5%
CC1=C(C(=O)OC(C)C)C(c2ccc(Cl)cc2)n2c(s/c(=C\c3ccc(OCC(=O)O)cc3)c2=O)=N1 (configuration not stated)	-2%	13%	nt	-2%	0%
CCc1cc2cc(C(=O)N3CCN(Cc4ccccc4)CC3)sc2s1	nt	nt	-20%	nt	17µM*
CSc1nc2ccc(NC(=O)c3ccco3)cc2s1	2.8µM*	2.5µM*	nt	8.2µM*	9.5µM*
COc1ccc2oc(C(=O)OCc3nnc(-c4ccccc4)o3)c(C)c2c1	7%	16%	nt	?	-8%
O=C(c1ccccc1-c1nc(-c2ccc(Cl)cc2)no1)N1CCCC1	?	3.2µM*	-15%	?	19µM*
COc1ccc(CSc2nnc(SCc3ccc([N+](=O)[O-])cc3)s2)cc1	2%	-2%	-21%	1%	-2%
CC(=O)Nc1cccc(C(=O)/C=C/c2cccs2)c1	23%	?	8%	0%	13µM*
CCOC(=O)c1cnc2c(C)c(C)ccc2c1Nc1ccc(S(=O)(=O)Nc2ncccn2)cc1	2%	9%	?	5%	19µM*
CCn1c(COc2ccc(C)cc2)nc2ccccc21	?	2.8µM*	nt	13%	8.5µM*
Cc1ccc(C(=O)N2CCN(C)CC2)cc1[N+](=O)[O-]	0%	0%	nt	2%	0%
COc1ccc(NC(=O)c2ccc(NC(=O)CCS(=O)(=O)c3cccs3)cc2)cc1Cl	nt	nt	16µM*	nt	5%
Cc1cccc(NC(=S)N/N=C/c2c[nH]c3ccccc23)c1	-11%	-12%	28%	14%	?
Cc1occc1C(=O)N/N=C/c1cccnc1	12%	10%	16%	15%	-23%
